Assay outcomes as filed in PubChem BioAssay.
VDR inhibitor = blocks the human vitamin D receptor; P11473; VDR-SRC2-3 peptide fluorescence polarization, 2 h; Potency, µM, inactives show max response, negative = inhibition, most hits filed as inhibitors; actives 0.93% (n = 400,000); AID 504847; also: potency is read from the fitted curve at half-maximal effect
Target sequence (P11473 whole entry, looked up): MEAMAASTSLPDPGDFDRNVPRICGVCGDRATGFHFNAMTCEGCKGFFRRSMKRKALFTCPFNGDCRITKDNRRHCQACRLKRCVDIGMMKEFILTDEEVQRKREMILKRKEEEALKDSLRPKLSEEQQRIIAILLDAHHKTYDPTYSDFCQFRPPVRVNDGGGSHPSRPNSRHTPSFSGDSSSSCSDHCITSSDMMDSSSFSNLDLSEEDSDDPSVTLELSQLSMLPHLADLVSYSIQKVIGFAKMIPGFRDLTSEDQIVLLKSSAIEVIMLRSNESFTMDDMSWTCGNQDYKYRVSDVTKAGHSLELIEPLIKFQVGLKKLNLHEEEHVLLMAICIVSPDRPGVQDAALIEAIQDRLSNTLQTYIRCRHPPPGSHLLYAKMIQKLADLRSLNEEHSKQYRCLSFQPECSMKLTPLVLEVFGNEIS
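Compounds are added to VDR with labelled SRC2-3 coactivator peptide and held 2 h at room temperature. Inhibition of the VDR–peptide interaction is then read as a change in fluorescence polarization.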
Sfp PPTase inh = blocks B. subtilis Sfp PPTase activity; Q9F4F7; Biochemical Sfp PPTase activity, qHTS; Potency, µM, inactives show largest response in the series, negative = inhibition, hits mostly inhibitors; actives 3.5% (n = 310,000); AID 1490;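 also: the enzyme is Sfp with the accession as filed and its product quenches rhodamine fluorescence; potency is read from the fitted curve at half-maximal effect; 0% = enzyme reaction without inhibitor and -100% = no enzyme wells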
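Sfp 15 nM + cpd, 15 min RT; start w/ rhodamine-CoA 5 uM, BHQ-2-YbbR 12.5 uM (final); 50 mM Hepes pH 7.6, 10 mM MgCl2, 0.01% NP-40, 0.01% BSA; read 525/598 nm at 0 and 30 min.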
Mm-Cpn inhibitor = inhibitors of Methanococcus maripaludis chaperonin TRiC (MmCpn); purified Mm-Cpn ATPase, ADP Transcreener TR-FRET; Potency, µM (series often up to 76.9 µM), without a hit: at the top dose activity, negative = inhibition, hits mostly inhibitors; actives 0.031% (n = 330,000); AID 504842; also: potency is read from the fitted curve at half-maximal effect; nearly all actives have a fitted effect of over 80% in size
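ATPase turnover read by TR-FRET ADP competition (Eu cryptate antibody/ADP-d2, 665/590 nm): 10uM ATP final, 25nM Mm-CPN final, 30 min 37degC after 10-min compound preincubation, pH 7.4 Tris/KCl/MgCl2/DTT buffer.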
CCT chaperon mod = modulators of cytosolic chaperonin (CCT/TRiC) activity. purified chaperonin ATPase assay, HTRF ADP detection, 30 min. activity change, % (no concentration beside the values), hits read low. actives 0.3% (n = 360,000); in the data active = activity change below about -30%
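Enzyme 40 or 20 nM (batch-dependent) in Tris pH 7.4/KCl/MgCl2/DTT; cpd 76 uM single point; ATP 10 uM; 30 min 37 °C; Transcreener ADP HTRF detection, 30 min RT; ratio 665/615.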
G9a block = blocks human histone lysine methyltransferase G9a; Q96KQ7; G9a H3K9 monomethylation, AlphaScreen, 2 h; actives 8.8% (n = 350,000); Potency, µM (titrated, usually from 102 µM), inactives show top-dose activity, negative = inhibition, hits mostly inhibitors; also: potency is read from the fitted curve at half-maximal effect; nearly all actives have a fitted effect of over 75% in size
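G9a (20 nM) preincubated 15 min RT with compounds, then 500 nM biotinylated H3K9 peptide and 20 uM SAM added; 2 h RT reaction. Monomethyl-H3K9 product detected by AlphaScreen with anti-H3K9me1 antibody, streptavidin donor and anti-rabbit IgG acceptor beads.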
PLK1 PBD block = PLK1 (human) polo-box domain binding inhibition; Potency, µM, inactives show max response, negative = inhibition, usual class: inhibitors; P53350; Plk1 PBD binding of FITC phosphopeptide, fluorescence polarization; actives 2.8% (n = 360,000); also: potency is read from the fitted curve at half-maximal effect; series mostly up to about 57 µM; nearly all actives have a fitted effect of over 65% in size
Starred values were filed as active, the others as inactive; ? = inconclusive; nt = no result given; ! = repeats disagree; [ ] = another dose, or the depositor's remark. An excerpt weighted towards active compounds, which were near 10% of everything screened. Unless noted, calls follow the shape of the dose curve; as a rule, active = well fitted curve in the direction sought with a large enough effect; inconclusive = small, poorly fitted or top-dose-only effect, or another doubt; inactive = no such curve, though single readings can be large; an effect the other way counts as inactive or inconclusive. Unless noted, % is scaled to controls: 0 for no effect and ±100 for the full control effect.

SMILES	VDR inhibitor	Sfp PPTase inh	Mm-Cpn inhibitor	CCT chaperon mod	G9a block	PLK1 PBD block
[N-]=[N+]=Nc1ccc(C(=O)CSC[C@H](NC(=O)CC[C@H](N)C(=O)O)C(=O)NCC(=O)O)cc1	45µM*	nt	nt	nt	32µM*!	nt
Cc1cccc2sc(N(CCCN(C)C)C(=O)c3ccc4ncsc4c3)nc12	6%	-24%	0%	0	32µM*	-6%
CCCC(=O)OCc1cnc(C)c2oc(=O)c(C(=O)Nc3cccc(C(F)(F)F)c3)cc12	-4%	nt	nt	nt	-3%[59 µM]	nt
CCOc1ccccc1N1CCN(S(=O)(=O)c2ccc(C3CCCCC3)cc2)CC1	-14%	nt	nt	nt	-2%[59 µM]	nt
CCCCCCCCCCCCC(=O)N1CCCC[C@H]1CNC(=O)[C@@H](N)CCCCN	29%	50µM*	nt	nt	nt	nt
CCNc1sc(C(=O)c2cccs2)c(N)c1C#N	?	45µM*	-3%	1	-41%[12.7 µM]	-17%
CC(=O)N1CC=CC1(CC(C)C)C(=O)NCc1ccccn1 (stereo not drawn)	nt	30%	nt	nt	nt	nt
CC1CCCN(S(=O)(=O)c2ccc3c(c2)CCN3C(=O)C2CCC2)C1 (stereo not drawn)	7%	11%	-1%	-2	-1%[12.7 µM]	2%
Oc1ccc(Nc2nc(-c3ccccc3O)nc3ccccc23)cc1	-1%	6%	4%	-2	50µM*	-28%
COC(=O)[C@@H]1C[C@@]2(O)[C@@H](O)[C@@H](O)[C@@H](O)C[C@H]2N1Cc1cc(F)ccc1F	nt	-23%	nt	nt	nt	nt
O=C(CCn1ccc2cc(S(=O)(=O)N3CCCC3)ccc21)NCc1ccccc1Br	3%	nt	nt	nt	5%[59 µM]	nt
O=C(O)/C=C/c1ccc([N+](=O)[O-])o1	2%	12%	1%	2	22µM*	?
Cc1cccc(C(=O)O/N=C(\N)c2cccc([N+](=O)[O-])c2)c1	-1%	16%	0%	-5	4%	-16%
COc1ccc(-c2cn3nc(SCC(=O)Nc4cc(C)cc(C)c4)ccc3n2)cc1	-3%	nt	nt	nt	15%[59 µM]	nt
CCCCN(CC)C(=O)CSc1nc2c(sc3ccccc32)c(=O)n1CCc1ccccc1	2%	nt	nt	nt	2%[59 µM]	nt
Cc1ccc(S(=O)(=O)CCC(=O)Nc2nc(C(C)(C)C)cs2)cc1	-10%	21%	-1%	-3	18%	-19%
CCOC(=O)C1CCCN(C2=C(NS(=O)(=O)c3ccc(Br)cc3)C(=O)c3ccccc3C2=O)C1 (stereo not drawn)	-21%	?	2%	0	nt	-30%
CCC1Sc2ccc(S(=O)(=O)CCC(=O)Nc3cccc(Br)c3)cc2NC1=O (stereo not drawn)	-28%	11%	2%	0	-6%[59 µM]	12µM*
C#CCCCO/N=C1/C[C@@H](O)[C@@H](O)[C@@H]2[C@@H]3C(=O)N(c4cccc(Oc5ccccc5)c4)C(=O)[C@H]3CC[C@H]12	nt	18%	nt	nt	nt	nt
Cc1cccc(Cn2c(CN3CCC(C(=O)NCCc4ccccc4)CC3)cc3ccccc32)c1	7%	nt	nt	nt	-8%[59 µM]	nt
Cc1cc2n(n1)SC(Nc1cc(Cl)ccc1Cl)N2 (stereo not drawn)	-18%	2%	3%	1	7.9µM*	-27%
COc1ccc(NC(=O)CN2C(=O)CSc3ccc(S(=O)(=O)N(C)C)cc32)cc1OC	4%	nt	nt	nt	-18%[59 µM]	nt
S=C(Nc1ccc(Br)cc1)N1CCn2cccc2C1c1cccnc1 (stereo not drawn)	-9%	10%	1%	-2	?	-11%
CCc1cccc2sc(N3CCN(C(=O)c4ccc([N+](=O)[O-])o4)CC3)nc12	-16%	nt	1%	0	32µM*	-4%
CCOC(=O)c1c(C)[nH]c(C)c1C(=O)CSc1nnc(-c2ccco2)n1Cc1ccccc1	9%	14%	1%	1	?	-2%
COc1ccc(C)cc1N(C)C(=O)c1sc2nc3n(c(=O)c2c1C)CCCCC3	-4%	nt	nt	nt	10µM*	nt
CCn1c(-c2cc(-c3ccc(OC(C)C)cc3)nc3ccccc23)n[nH]c1=S	8%	4%	-6%	1	28µM*	-12%
O=C(O)c1c2c(nc3ccc(S(=O)(=O)N4CCC(C(=O)N5CCCCC5)CC4)cc13)CCCC2	-10%	2%	0%	-1	50µM*	-4%
CC(CNCC1CCCO1)COc1cccc2ccccc12 (stereo not drawn)	4%	-16%	?	0	?	1%
